# Source: PubChem BioAssay (NCATS)
# Inconclusive results are not listed. Where a call stands in place of a potency, no number is given. The source holds several records for some structures; these can differ, active in one and inactive in another. A number with no mark means an inactive call. Activity calls are given as the source filed them. Calls follow the shape of the dose curve; as a rule, active = well fitted curve in the direction sought with a large enough effect; inconclusive = small, poorly fitted or top-dose-only effect, or another doubt; inactive = no such curve, though single readings can be large; an effect the other way counts as inactive or inconclusive.
# Legend:
# [1] = Viability qHTS for spleen associated tyrosine kinase inhibitor (SYKi) naive MV4-11 cells (AID 1963823); also: nearly all actives have a fitted effect of over 40% in size; also: potency is read from the fitted curve at half-maximal effect
# How it was run: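 SYKi-naive MV4-11 AML cells, 500 per well, were exposed to library compounds for 72 hr at 37 C, 5% CO2. Viability was then read by CellTiter-Glo luminescence after 10 min at room temperature.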
# [2] = Viability qHTS for spleen associated tyrosine kinase inhibitor (SYKi) drug resistant MV4-11 cells (AID 1963824); also: nearly all actives have a fitted effect of over 35% in size; also: potency is read from the fitted curve at half-maximal effect
# How it was run: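 SYK-inhibitor-resistant MV4-11 AML cells were seeded at 500 per well onto compound and cultured 72 hours (37 °C, 5% CO2). CellTiter-Glo was then added, and after 10 min at room temperature, luminescence gave viability.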
# [3] = Quantitative highthroughput screen to assess conditional lethalithy of NOMO1 cells grown in RPMI1640 with untreated serum (RPMI+s) (AID 1963876); also: nearly all actives have a fitted effect of over 35% in size
# How it was run: (§1)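 Each medium arm—HPLM with 10% dialyzed FBS, or RPMI1640 with 5 mM glucose and 10% untreated or dialyzed FBS—was screened against an 11-point, 3-fold compound titration for 48 h at 37 °C, with CellTiter-Glo luminescence as endpoint.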
# [4] = Quantitative highthroughput screen to assess conditional lethalithy of NOMO1 cells grown in RPMI1640 with dialyzed fetal bovine serum (RPMI+ds) (AID 1963877); also: series mostly up to about 46 µM; nearly all actives have a fitted effect of over 30% in size
# How it was run: as §1
# [5] = Quantitative highthroughput screen to assess conditional lethalithy of NOMO1 cells grown in Human Plasma-Like Medium with dialyzed fetal bovine serum (HPLM+ds) (AID 1963878); also: nearly all actives have a fitted effect of over 35% in size
# How it was run: as §1
# [6] = Quantitative highthroughput screen to assess conditional lethalithy of P12 Ichikawa cells grown in Human Plasma-Like Medium with dialyzed fetal bovine serum (HPLM+ds) (AID 1963879); conditions: Potency: viability; also: series mostly up to about 46 µM; nearly all actives have a fitted effect of over 35% in size
# How it was run: as §1
# [7] = Quantitative highthroughput screen to assess conditional lethalithy of P12 Ichikawa cells grown in RPMI1640 with dialyzed fetal bovine serum (RPMI+ds) (AID 1963880); conditions: Potency: P12-Ichikawa viability; also: nearly all actives have a fitted effect of over 35% in size
# How it was run: as §1
# [8] = Quantitative highthroughput screen to assess conditional lethalithy of P12 Ichikawa cells grown in RPMI1640 with untreated serum (RPMI+s) (AID 1963881); conditions: Potency: viability
# How it was run: as §1
# [9] = Quantitative highthroughput screen to assess conditional lethalithy of SEM cells grown in Human Plasma-Like Medium with dialyzed fetal bovine serum (HPLM+ds) (AID 1963882)
# How it was run: as §1
# [10] = Quantitative highthroughput screen to assess conditional lethalithy of SEM cells grown in RPMI1640 with unreated serum (RPMI+s) (AID 1963883); also: nearly all actives have a fitted effect of over 35% in size
# How it was run: as §1
# [11] = Cellular viability qHTS for adrenocortical cancer (ACC) cell line SW-13 (AID 1963989); conditions: SW-13 ACC cells viability, CellTiter-Glo, 48 h; activity (max response): stronger effect = lower value;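 also: cells grown in serum-free medium with ITS supplement; nearly all actives have a fitted effect of over 65% in size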
# How it was run: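 SW-13 cells in ITS-supplemented serum-free DMEM were plated overnight, then exposed for 48 h at 37C to compound titrations (up to 46 uM final). Viability was read by CellTiter-Glo luminescence; four-parameter logistic fits gave IC50 and efficacy.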
# [12] = Cellular viability qHTS for adrenocortical cancer (ACC) cell line NCI-H295R (AID 1963990); also: nearly all actives have a fitted effect of over 60% in size
# How it was run: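 Luminescent ATP read-out (CellTiter-Glo, 20 min RT) after 48 h drug exposure of NCI-H295R cells; a titration up to 46 uM final. Data normalized to doxorubicin (100% inhibition) and DMSO (0%); 4-parameter fit gives IC50, max response.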
smiles,measurement,setting,value
CCOc1cn(-c2ccc(F)cc2C)nc1C(=O)Nc1ccc(Oc2ccnc3cc(OC)c(OC)cc23)c(F)c1,Potency,[1],0.259 µM (active)
same,Potency,[2],0.651 µM (active)
Nc1nc(COC(=O)c2ccc([N+](=O)[O-])cc2)nc(Nc2ccccc2)n1,Potency,[1],inactive
Nc1cc(C(F)(F)F)ccc1S,Potency,[1],21.1 µM (active)
COc1cc2nc(N3CCN(C(=O)COc4c(OC)cccc4C(C)C)CC3)nc(N)c2cc1OC,Potency,[1],20.6 µM (active)
C=C1[C@H]2CCC3[C@]4(C)CCC[C@@](C)(C(=O)O)C4CC[C@]3(C2)[C@H]1OC(C)=O (stereo not given in full),Potency,[1],inactive
CC1=CC(=O)CC(C)(C)C1CCC(C)O[C@@H]1O[C@H](CO)[C@@H](O)[C@H](O)[C@H]1O (stereo not given in full),Potency,[1],inactive
same,Potency,[2],inactive
CCCCCOC(=O)Nc1nc(=O)n(C2O[C@H](C)[C@@H](O)[C@H]2O)cc1F (stereo not given in full),Potency,[1],inactive
O=S(=O)(c1ccccc1)c1cnc2c(N3CCNCC3)cccc2c1,Potency,[1],inactive
CC(C)(C)n1nc(Cc2cccc3ccccc23)c2c(N)ncnc21,Potency,[1],10.3 µM (active)
COc1ccc(S(=O)(=O)Nc2nc(-c3cccc([N+](=O)[O-])c3)cs2)cc1OC,Potency,[1],inactive
O=C(/C=C/c1ccc(O)cc1)OC[C@H]1O[C@@H](O/C(=C\c2ccccc2)C(=O)O)[C@H](O)[C@@H](O)[C@@H]1O,Potency,[1],inactive
COC(=O)C1=CO[C@@H](O[C@@H]2O[C@H](CO)[C@@H](O)[C@H](O)[C@H]2O)[C@@H]2[C@@H](C)[C@@H](O)C[C@H]12,Potency,[1],inactive
same,Potency,[2],inactive
C=CC1C(OC2OC(CO)C(O)C(O)C2O)OC=C(C(=O)OC)C1CC1CC(=O)CC(CCc2ccc(O)cc2)O1 (stereo not given),Potency,[1],inactive
CC(C)(C)NC(=O)[C@H]1CC[C@H]2[C@@H]3CC[C@H]4NC(=O)CC[C@]4(C)[C@H]3CC[C@]12C,Potency,[1],inactive
C/C=C/C(O)C1OC(=O)CC1Nc1ccc(C(=O)O)cc1 (stereo not given),Potency,[1],inactive
same,Potency,[2],inactive
CC(C/C=C/C(C)(C)O)C1CCC(C)(O)C(O)C1 (stereo not given),Potency,[1],inactive
same,Potency,[2],inactive
OC[C@H]1O[C@@H](O[C@H]2[C@H](OCCc3ccccc3)O[C@H](CO)[C@@H](O)[C@@H]2O)[C@H](O)[C@@H](O)[C@@H]1O,Potency,[1],inactive
C=CC1(C)CC(OC(=O)/C(C)=C\COC(C)=O)C(C(=C)C(=O)O)C(O)C1C(=C)CO (stereo not given),Potency,[1],inactive
C=C(CC/C=C(\C)C(=O)O)C1(O)CC=C(C)CC1 (stereo not given),Potency,[1],inactive
CC(=O)OC[C@@]12[C@H](O)C[C@]3(C)C(=CCC4[C@@]5(C)CC[C@H](O[C@@H]6O[C@H](C(=O)O)[C@@H](O[C@@H]7O[C@H](CO)[C@@H](O)[C@H](O)[C@H]7O)[C@H](O)[C@H]6O[C@@H]6O[C@H](CO)[C@@H](O)[C@H](O)[C@H]6O)[C@](C)(CO)C5CC[C@]43C)[C@@H]1CC(C)(C)[C@@H](OC(C)=O)[C@@H]2O (stereo not given in full),viability (% of control),[1],96.3% [at 9.25 µM]
same,"viability, % of control",[2],95.8% [at 9.25 µM]
CC[C@H]1OC(=O)[C@H](C)[C@@H](O[C@H]2C[C@@](C)(OC)[C@@H](O)[C@H](C)O2)C(C)[C@@H](O[C@@H]2O[C@H](C)C[C@H](N(C)C)[C@H]2O)[C@](C)(O)C[C@@H](C)CN(C)[C@H](C)[C@@H](O)[C@]1(C)O (stereo not given in full),Potency,[1],inactive
C[C@@H]1CC[C@]2(C(=O)O)CC[C@]3(C)C(=CCC4[C@@]5(C)C[C@@H](O)[C@H](O)[C@@](C)(CO)C5CC[C@]43C)C2[C@H]1C (stereo not given in full),Potency,[1],inactive
CCC(C)/C=C(C)/C=C/C1=CC2=C(Cl)C(=O)C(C)(OC(C)=O)C(=O)C2=CN1C(CC(=O)O)C(=O)O (stereo not given),Potency,[1],inactive
Cc1cn(C2C[C@H](O)[C@@H](CO)O2)c(=O)[nH]c1=O (stereo not given in full),Potency,[1],inactive
CCCOc1ccc(-c2nc(OC)c3ccccc3n2)cc1,Potency,[1],inactive
same,Potency,[2],inactive
Cc1cc(-c2ncc(-c3cccnc3)cc2/C=C/c2ccccc2)cnc1-c1cccnc1,Potency,[1],inactive
same,Potency,[2],inactive
C[C@H]1O[C@@H](O[C@H]2CC[C@@]3(C)C(CC[C@]4(C)C3CC=C3C5CC(C)(C)CC[C@]5(C(=O)O)CC[C@]34C(=O)O)C2(C)C)[C@H](O)[C@@H](O)[C@@H]1O (stereo not given in full),Potency,[1],inactive
COc1ccc(C2=CC(=O)OC2Cc2ccc(O)cc2)c(O)c1 (stereo not given),Potency,[1],inactive
Cn1c(CNc2ccc(C(=N)N)cc2)nc2cc(C(=O)N(CCC(=O)O)c3ccccn3)ccc21,Potency,[1],4.61 µM (active)
same,viability (% of control),[1],81.5% [at 0.588 µM]
same,Potency,[3],inactive
same,Potency,[4],inactive
same,Potency,[5],inactive
same,Potency,[6],inactive
same,Potency,[7],inactive
same,Potency,[8],inactive
same,Potency,[9],inactive
same,Potency,[10],inactive
same,activity (max response),[11],9.7%
same,"activity change, negative = viability loss",[12],15.5% [at 0.587 µM]
O=C(O)CCc1ccc(NCc2cccc3c2CCCN3CCOc2ccccc2)cc1F,Potency,[1],inactive
CC(=O)OC1CC(C(C)(C)O)OC2CCC3(C)OC4=C(C(=O)C=C5C(C)C(OC(C)=O)C6(C)C(C)OC546)C(O)C3C12C (stereo not given),Potency,[1],inactive
